Laboratory results published in PubChem BioAssay (NCATS).
Several values for one entry are separate records, joined by “and”; a condition that tells them apart may be missing. Equal values may be shown once. Where a structure was tested more than once in an assay, its records may differ in their call. Activity calls are given as the source filed them. Entries that show only a call come without a potency. Unless noted, calls follow the shape of the full dose curve.

Key:
[1] = molecular target: Ubiquitin carboxyl-terminal hydrolase 1 (Homo sapiens) (UniProt O94782); experiment: Inhibitors of USP1/UAF1: Pilot qHTS (AID 504865; active = well fitted inhibition curve with a large enough effect; inconclusive = small, poorly fitted or top-dose-only effect; also: nearly all actives have a fitted effect of over 35% in size; also: potency is read from the fitted curve at half-maximal effect)
Summary of the method: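 Deubiquitinase activity followed as kinetic rhodamine fluorescence release from 150 nM Ub-Rho. 1 nM USP1/UAF1 with compound, after 15 min room-temperature preincubation, in HEPES pH 7.8 buffer containing TCEP, EDTA, BSA and Tween-20.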

[2] = molecular target: Estrogen receptor (Homo sapiens) (UniProt P03372); experiment: qHTS assay for small molecule antagonists of estrogen receptor alpha signaling (AID 588513; active = well fitted curve in the direction sought with a large enough effect in the signal ratio, with a control signal flat, not every such curve was filed as active; inconclusive = small, poorly fitted or top-dose-only effect, or effect the other way, or a change in a side signal; inactive = no such curve, though single readings can be large or run the other way; the % refers to the signal ratio; also: potency is read from the fitted curve at half-maximal effect)
Summary of the method: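 Antagonist mode: inhibition of 0.5 nM 17-beta-estradiol-driven beta-lactamase reporter in HEK 293 ER-alpha-UAS-bla cells, 18 h at 37C, CCF4 readout after 2 h at RT. Normalised to estradiol and DMSO; titration fitted to Hill.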

[3] = molecular target: Estrogen receptor (Homo sapiens) (UniProt P03372); experiment: qHTS assay for small molecule agonists of estrogen receptor alpha signaling (AID 588514); also: nearly all actives have a fitted effect of over 70% in size; also: potency is read from the fitted curve at half-maximal effect
Summary of the method: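 Cells were plated at 5000/well, incubated 4 hrs at 37 C, dosed with compound titration series, incubated 18 hrs at 37 C, loaded with CCF4 dye for 2 hrs at RT, then fluorescence was read.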

[4] = molecular target: Peroxisome proliferator-activated receptor delta (Homo sapiens) (UniProt Q03181); experiment: qHTS assay for small molecule agonists of peroxisome proliferator-activated receptor delta signaling (AID 588534)
Summary of the method: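 Fluorescence from CCF4 substrate cleavage by beta-lactamase reporter, read 2 hrs at RT, measured agonist activity. Compounds were tested with 18 hrs exposure at 37 C. Concentration-response data fitted to Hill equation.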

[5] = molecular target: Vitamin D3 receptor (Homo sapiens) (UniProt P11473); experiment: qHTS assay for small molecule agonists of vitamin D receptor signaling (AID 588543)
Summary of the method: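 Agonist-mode beta-lactamase reporter: HEK293T VDR-UAS-bla cells in charcoal-stripped 2% FBS, compound series 16 h 37 C, CCF4 2 h RT. EC50 from Hill fit, scaled against DMSO and 50 nM calcitriol control.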

[6] = molecular target: Glucocorticoid receptor (Homo sapiens) (UniProt P04150); experiment: qHTS assay for small molecule agonists of glucocorticoid receptor signaling (AID 588532; active = well fitted curve in the direction sought with a large enough effect in the signal ratio, with a control signal flat; inconclusive = small, poorly fitted or top-dose-only effect, or a change in a side signal; inactive = no such curve, though single readings can be large or run the other way; the % refers to the signal ratio); settings: HeLa MMTV-bla, beta-lactamase ratio, agonist, 18 h; stronger effect = higher value; percent of dexamethasone control, DMSO zero
Summary of the method: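 HeLa GRE-bla reporter cells; 18 h compound exposure at 37 C; 2 h CCF4 loading at room temperature; fluorescence at 460 and 530 nm; EC50 by Hill equation.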

[7] = molecular target: Glucocorticoid receptor (Homo sapiens) (UniProt P04150); experiment: qHTS assay for small molecule antagonists of glucocorticoid receptor signaling (AID 588533; active = well fitted inhibition curve with a large enough effect in the signal ratio, with a control signal flat, not every such curve was filed as active; inconclusive = small, poorly fitted or top-dose-only effect, or effect the other way, or a change in a side signal; the % refers to the signal ratio; also: potency is read from the fitted curve at half-maximal effect)
Summary of the method: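 Antagonist-mode qHTS: compound titrations added to GRE-bla HeLa cells, then dexamethasone 2 nM final; 18 h, 37 C. CCF4 FRET fluorescence normalized to dexamethasone and DMSO; IC50 from Hill fit.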

[8] = qHTS assay for small molecule antagonists of peroxisome proliferator-activated receptor delta signaling (AID 588535; active = well fitted inhibition curve with a large enough effect in the signal ratio, with a control signal flat, not every such curve was filed as active; inconclusive = small, poorly fitted or top-dose-only effect, or effect the other way, or a change in a side signal; inactive = no such curve, though single readings can be large or run the other way; the % refers to the signal ratio;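 as to max response: cells co-treated with a PPAR-delta agonist as stimulator during compound exposure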); settings: HEK293T PPARd-UAS-bla, beta-lactamase FRET ratio, 18 h; 460 nm channel
Summary of the method: (§1)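 Antagonist-mode beta-lactamase reporter (GeneBLAzer PPAR-delta-UAS-bla) in HEK293T cells, 2% charcoal/dextran FBS, 4000 cells/well. Compound titrations, 18 h at 37 C; CCF4 ratio read, IC50 and efficacy from Hill fits.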

[9] = molecular target: Peroxisome proliferator-activated receptor delta (Homo sapiens) (UniProt Q03181); experiment: as above
Summary of the method: as §1

[10] = molecular target: Vitamin D3 receptor (Homo sapiens) (UniProt P11473); experiment: qHTS assay for small molecule antagonists of vitamin D receptor signaling (AID 588541);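 also: receptor activated by calcitriol during compound treatment; series mostly up to about 77 µM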
Summary of the method: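 VDR-UAS-bla HEK293T cells in 2% charcoal-stripped FBS were stimulated with 1-alpha,25-dihydroxyvitamin D3 (3 nM final) plus compound for 16 h at 37 C. The beta-lactamase CCF4 readout was normalized to 50 nM agonist and DMSO, and Hill fits gave IC50.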

[11] = molecular target: Peroxisome proliferator-activated receptor gamma (Homo sapiens) (UniProt P37231); experiment: qHTS assay for small molecule agonists of peroxisome proliferator-activated receptor gamma signaling (AID 588536; active = well fitted curve in the direction sought with a large enough effect in the signal ratio, with a control signal flat, not every such curve was filed as active; inconclusive = small, poorly fitted or top-dose-only effect, or effect the other way, or a change in a side signal; inactive = no such curve, though single readings can be large or run the other way; the % refers to the signal ratio)
Summary of the method: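 Test agents, titrated, stimulated HEK293 UAS-bla cells overnight (16 h, 37 C). Substrate CCF4 was then added for two hours at room temperature before fluorescence reading.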

[12] = molecular target: Androgen receptor (Homo sapiens) (UniProt P10275); experiment: qHTS assay for small molecule antagonists of androgen receptor signaling (AID 588516; active = well fitted curve in the direction sought with a large enough effect in the signal ratio, with a control signal flat, not every such curve was filed as active; inconclusive = small, poorly fitted or top-dose-only effect, or effect the other way, or a change in a side signal; inactive = no such curve, though single readings can be large or run the other way; the % refers to the signal ratio)
Summary of the method: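 Antagonist mode: inhibition of R1881-stimulated (10 nM final) bla reporter in GeneBLAzer AR HEK 293 cells, 16 h at 37C, compounds titrated. IC50 and efficacy from Hill-equation fits of 405/460–530 nm FRET ratios.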

[13] = molecular target: Bile acid receptor (Homo sapiens) (UniProt Q96RI1); experiment: qHTS assay for small molecule antagonists of farnesoid X receptor signaling (AID 588526)
Summary of the method: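 Antagonist mode: titrated compounds tested against chenodeoxycholic acid stimulation (normalized to 50 uM CDCA and DMSO) in GeneBLAzer HEK293T cells for 16 h. Beta-lactamase read by CCF4 fluorescence; IC50 from Hill fits.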

[14] = molecular target: Peroxisome proliferator-activated receptor gamma (Homo sapiens) (UniProt P37231); experiment: qHTS assay for small molecule antagonists of peroxisome proliferator-activated receptor gamma signaling (AID 588537; active = well fitted inhibition curve with a large enough effect in the signal ratio, with a control signal flat, not every such curve was filed as active; inconclusive = small, poorly fitted or top-dose-only effect, or effect the other way, or a change in a side signal; the % refers to the signal ratio;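 also: reporter cells co-stimulated with 50 nM rosiglitazone agonist during compound treatment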)
Summary of the method: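 PPARγ-UAS-bla HEK293 cells (3000/well) in 1% charcoal/dextran-stripped FBS are treated with compound, then stimulated with 50 nM rosiglitazone for 16 h at 37 °C. Read-out is CCF4 β-lactamase fluorescence after 2 h at RT. IC50 comes from Hill fits normalised to rosiglitazone and DMSO.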

[15] = molecular target: DNA dC->dU-editing enzyme APOBEC-3G (Homo sapiens) (UniProt Q9HC16); experiment: qHTS for inhibitors of Vif-A3G interactions: Validation (AID 588379; active = well fitted inhibition curve with a large enough effect; inconclusive = small, poorly fitted or top-dose-only effect)
Summary of the method: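 HeLa cells stably expressing Vif and A3G-eYFP, 700 cells/well, incubated overnight at 37 deg C, then exposed to compound overnight at 37 deg C. Inhibition of Vif-mediated degradation read as increased yellow fluorescence (Ex 488/Em 500-530) by laser-scanning cytometry.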

[16] = molecular target: Androgen receptor (Homo sapiens) (UniProt P10275); experiment: qHTS assay for small molecule agonists of androgen receptor signaling (AID 588515; active = well fitted curve in the direction sought with a large enough effect in the signal ratio, with a control signal flat; inconclusive = small, poorly fitted or top-dose-only effect, or effect the other way, or a change in a side signal; inactive = no such curve, though single readings can be large or run the other way; the % refers to the signal ratio); settings: AR-UAS-bla HEK293, beta-lactamase ratio, agonist 16 h; stronger effect = higher value
Summary of the method: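 EC50 and efficacy came from Hill fits of titrations (up to 92 uM) normalized to 30 nM R1881 as 100% and DMSO as 0%. Compound exposure was 16 h at 37 C on AR-UAS-bla HEK293 cells, with a 405/460/530 nm CCF4 fluorescence read.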

Peroxisome proliferator-activated receptor gamma (Homo sapiens), sequence (P37231 whole entry, looked up): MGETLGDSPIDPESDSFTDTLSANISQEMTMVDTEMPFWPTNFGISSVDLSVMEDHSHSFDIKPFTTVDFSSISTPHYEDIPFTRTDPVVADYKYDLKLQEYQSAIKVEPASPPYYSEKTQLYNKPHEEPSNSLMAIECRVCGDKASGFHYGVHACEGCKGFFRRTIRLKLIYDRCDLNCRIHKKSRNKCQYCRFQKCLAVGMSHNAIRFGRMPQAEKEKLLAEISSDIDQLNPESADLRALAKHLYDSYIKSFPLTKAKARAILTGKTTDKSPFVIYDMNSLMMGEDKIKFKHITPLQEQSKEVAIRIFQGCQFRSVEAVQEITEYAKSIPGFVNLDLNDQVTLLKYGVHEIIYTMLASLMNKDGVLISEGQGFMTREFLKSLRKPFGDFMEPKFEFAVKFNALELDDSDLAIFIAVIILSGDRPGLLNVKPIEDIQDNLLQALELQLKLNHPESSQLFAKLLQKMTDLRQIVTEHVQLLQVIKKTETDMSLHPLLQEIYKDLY
Ubiquitin carboxyl-terminal hydrolase 1 (Homo sapiens), sequence (O94782 whole entry, looked up): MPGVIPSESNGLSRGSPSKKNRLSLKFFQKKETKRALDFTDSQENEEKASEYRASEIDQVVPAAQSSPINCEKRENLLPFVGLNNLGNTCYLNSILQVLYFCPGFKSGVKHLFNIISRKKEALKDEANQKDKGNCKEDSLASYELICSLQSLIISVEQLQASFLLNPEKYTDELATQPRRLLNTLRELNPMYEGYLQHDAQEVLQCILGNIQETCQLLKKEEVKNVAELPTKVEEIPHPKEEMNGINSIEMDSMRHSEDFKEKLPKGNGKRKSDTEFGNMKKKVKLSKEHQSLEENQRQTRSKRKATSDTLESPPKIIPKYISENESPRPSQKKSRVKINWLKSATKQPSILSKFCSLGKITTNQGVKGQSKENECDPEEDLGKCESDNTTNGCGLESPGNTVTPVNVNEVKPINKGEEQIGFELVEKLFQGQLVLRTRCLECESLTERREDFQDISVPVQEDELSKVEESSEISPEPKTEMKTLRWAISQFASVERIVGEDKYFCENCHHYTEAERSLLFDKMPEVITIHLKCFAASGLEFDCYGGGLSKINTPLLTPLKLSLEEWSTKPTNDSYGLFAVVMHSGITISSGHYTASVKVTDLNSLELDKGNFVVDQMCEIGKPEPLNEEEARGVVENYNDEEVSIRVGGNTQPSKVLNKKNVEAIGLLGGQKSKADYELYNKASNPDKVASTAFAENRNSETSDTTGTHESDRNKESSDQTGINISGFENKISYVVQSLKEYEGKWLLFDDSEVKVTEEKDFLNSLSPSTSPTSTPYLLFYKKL
Estrogen receptor (Homo sapiens), sequence (P03372 whole entry, looked up): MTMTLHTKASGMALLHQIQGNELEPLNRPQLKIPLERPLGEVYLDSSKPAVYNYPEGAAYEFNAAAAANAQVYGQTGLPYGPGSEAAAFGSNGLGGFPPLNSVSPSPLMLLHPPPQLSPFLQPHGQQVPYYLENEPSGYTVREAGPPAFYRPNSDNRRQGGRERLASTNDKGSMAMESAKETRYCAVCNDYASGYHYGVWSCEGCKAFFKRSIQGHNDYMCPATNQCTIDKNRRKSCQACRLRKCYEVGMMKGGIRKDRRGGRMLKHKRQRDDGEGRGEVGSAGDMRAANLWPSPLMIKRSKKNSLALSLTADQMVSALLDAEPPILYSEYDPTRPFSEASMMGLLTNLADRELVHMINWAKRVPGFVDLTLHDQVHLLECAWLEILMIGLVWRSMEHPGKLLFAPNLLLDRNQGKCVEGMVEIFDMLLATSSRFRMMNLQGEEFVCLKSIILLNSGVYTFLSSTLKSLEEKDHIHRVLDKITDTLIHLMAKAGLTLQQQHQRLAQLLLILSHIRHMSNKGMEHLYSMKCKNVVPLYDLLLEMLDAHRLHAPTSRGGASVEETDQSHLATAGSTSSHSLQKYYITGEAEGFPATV
Androgen receptor (Homo sapiens), sequence (P10275 whole entry, looked up): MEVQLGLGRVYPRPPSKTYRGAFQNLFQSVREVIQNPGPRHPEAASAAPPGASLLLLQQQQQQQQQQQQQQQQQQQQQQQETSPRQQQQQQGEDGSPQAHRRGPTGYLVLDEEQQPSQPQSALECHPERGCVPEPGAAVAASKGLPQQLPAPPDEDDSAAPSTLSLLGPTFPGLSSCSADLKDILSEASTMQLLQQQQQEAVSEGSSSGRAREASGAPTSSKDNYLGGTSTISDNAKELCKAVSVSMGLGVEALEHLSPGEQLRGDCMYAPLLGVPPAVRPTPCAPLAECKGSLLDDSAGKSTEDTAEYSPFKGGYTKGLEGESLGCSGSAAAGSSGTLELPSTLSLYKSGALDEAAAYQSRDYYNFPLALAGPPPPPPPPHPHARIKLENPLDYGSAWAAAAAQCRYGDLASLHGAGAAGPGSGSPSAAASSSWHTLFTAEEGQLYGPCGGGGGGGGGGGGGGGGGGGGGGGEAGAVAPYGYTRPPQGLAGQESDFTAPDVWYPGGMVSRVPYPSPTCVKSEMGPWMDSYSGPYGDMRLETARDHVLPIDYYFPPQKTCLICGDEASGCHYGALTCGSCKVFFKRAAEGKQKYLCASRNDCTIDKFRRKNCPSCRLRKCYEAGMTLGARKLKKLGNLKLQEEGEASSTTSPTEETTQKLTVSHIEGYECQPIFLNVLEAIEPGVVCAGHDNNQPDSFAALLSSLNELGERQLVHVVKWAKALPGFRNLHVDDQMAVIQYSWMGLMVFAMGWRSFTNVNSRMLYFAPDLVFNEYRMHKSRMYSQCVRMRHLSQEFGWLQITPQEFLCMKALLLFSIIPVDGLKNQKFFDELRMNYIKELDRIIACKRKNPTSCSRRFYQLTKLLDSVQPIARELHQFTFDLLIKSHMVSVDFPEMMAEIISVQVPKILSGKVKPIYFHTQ
Peroxisome proliferator-activated receptor delta (Homo sapiens), sequence (Q03181 whole entry, looked up): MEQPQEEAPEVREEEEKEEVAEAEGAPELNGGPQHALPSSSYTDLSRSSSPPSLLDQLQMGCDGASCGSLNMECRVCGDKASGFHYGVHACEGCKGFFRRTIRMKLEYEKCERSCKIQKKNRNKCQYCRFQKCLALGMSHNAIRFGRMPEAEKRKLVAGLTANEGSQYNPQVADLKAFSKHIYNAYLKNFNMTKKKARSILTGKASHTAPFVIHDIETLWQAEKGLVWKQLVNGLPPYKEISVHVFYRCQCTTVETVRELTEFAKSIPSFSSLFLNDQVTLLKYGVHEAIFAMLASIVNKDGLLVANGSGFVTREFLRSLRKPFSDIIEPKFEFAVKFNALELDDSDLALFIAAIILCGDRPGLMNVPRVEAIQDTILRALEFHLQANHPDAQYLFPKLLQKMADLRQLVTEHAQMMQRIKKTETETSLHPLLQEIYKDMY
Glucocorticoid receptor (Homo sapiens), sequence (P04150 whole entry, looked up): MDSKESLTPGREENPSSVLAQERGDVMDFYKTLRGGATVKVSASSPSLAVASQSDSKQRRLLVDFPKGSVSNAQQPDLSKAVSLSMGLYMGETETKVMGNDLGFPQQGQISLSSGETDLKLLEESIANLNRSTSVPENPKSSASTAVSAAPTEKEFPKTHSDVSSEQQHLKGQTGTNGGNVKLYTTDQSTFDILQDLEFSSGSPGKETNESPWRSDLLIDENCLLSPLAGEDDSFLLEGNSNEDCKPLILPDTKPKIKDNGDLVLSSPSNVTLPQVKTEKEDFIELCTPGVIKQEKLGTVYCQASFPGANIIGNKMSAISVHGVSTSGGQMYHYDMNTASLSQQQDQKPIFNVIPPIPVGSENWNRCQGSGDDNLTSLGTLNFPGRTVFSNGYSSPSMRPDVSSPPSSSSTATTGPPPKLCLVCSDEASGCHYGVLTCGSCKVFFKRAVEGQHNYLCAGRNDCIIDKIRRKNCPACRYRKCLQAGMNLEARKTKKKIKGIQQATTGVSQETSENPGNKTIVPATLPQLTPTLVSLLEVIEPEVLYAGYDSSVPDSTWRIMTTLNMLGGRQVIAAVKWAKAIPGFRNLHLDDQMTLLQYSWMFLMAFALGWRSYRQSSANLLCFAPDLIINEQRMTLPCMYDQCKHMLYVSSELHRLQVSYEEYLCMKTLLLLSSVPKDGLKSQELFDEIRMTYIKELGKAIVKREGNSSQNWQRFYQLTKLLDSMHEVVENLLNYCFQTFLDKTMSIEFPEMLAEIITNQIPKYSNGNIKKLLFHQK
Vitamin D3 receptor (Homo sapiens), sequence (P11473 whole entry, looked up): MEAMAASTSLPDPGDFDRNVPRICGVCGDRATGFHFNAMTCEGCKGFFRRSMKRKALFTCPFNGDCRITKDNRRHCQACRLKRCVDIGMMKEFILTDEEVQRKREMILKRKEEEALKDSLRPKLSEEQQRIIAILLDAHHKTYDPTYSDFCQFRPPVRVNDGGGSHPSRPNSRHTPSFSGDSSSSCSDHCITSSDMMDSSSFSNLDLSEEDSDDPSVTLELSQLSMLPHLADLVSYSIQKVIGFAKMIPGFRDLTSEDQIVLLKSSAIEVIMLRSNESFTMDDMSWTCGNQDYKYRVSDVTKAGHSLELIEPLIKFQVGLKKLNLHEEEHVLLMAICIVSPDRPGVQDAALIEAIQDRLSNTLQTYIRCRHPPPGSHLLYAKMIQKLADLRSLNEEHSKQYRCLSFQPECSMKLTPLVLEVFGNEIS
DNA dC->dU-editing enzyme APOBEC-3G (Homo sapiens), sequence (Q9HC16 whole entry, looked up): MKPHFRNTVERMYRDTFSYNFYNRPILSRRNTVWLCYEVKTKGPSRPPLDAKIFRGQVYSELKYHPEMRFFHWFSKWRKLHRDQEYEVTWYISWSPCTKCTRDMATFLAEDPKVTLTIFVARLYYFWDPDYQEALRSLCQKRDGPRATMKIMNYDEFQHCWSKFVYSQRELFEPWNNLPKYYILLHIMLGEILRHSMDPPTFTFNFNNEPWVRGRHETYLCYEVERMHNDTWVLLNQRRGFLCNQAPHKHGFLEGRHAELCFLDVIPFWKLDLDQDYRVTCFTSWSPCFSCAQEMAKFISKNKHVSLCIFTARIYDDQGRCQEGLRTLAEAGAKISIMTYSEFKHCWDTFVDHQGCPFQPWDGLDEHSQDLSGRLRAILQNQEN

CC(C)Nc1ccc(Nc2ccccc2)cc1
Potency [1]: inactive | Potency [2]: 22.4 µM [inconclusive] (active) | Potency [3]: inactive | outcome [4]: inactive | outcome [5]: inactive

CCOP(=O)(OCC)O/C(=C/Cl)c1ccc(Cl)cc1Cl
Potency [2]: inactive | Potency [3]: inactive | activation [6]: -9.9% (inactive) and -3.21% (inactive) | Potency [7]: inactive | outcome [4]: inactive | max response [8]: -26.4% and 25.5% | outcome [9]: inactive | Potency [10]: inactive | outcome [5]: inactive

O=C1C2CC=CCC2C(=O)N1SC(Cl)(Cl)Cl (stereo unspecified)
Potency [2]: 12.6 µM [inconclusive] (active) and 10 µM [inconclusive] (active) and inactive | outcome [4]: inactive | max response [8]: 55.5% | outcome [9]: inactive | outcome [11]: inactive | outcome [5]: inactive

[O]=[Cr](=[O])([OH])[O][Cr](=[O])(=[O])[OH]
Potency [1]: 25.1 µM (active) | Potency [2]: inactive | Potency [3]: inactive | outcome [12]: inactive | Potency [13]: inactive | activation [6]: -11.3% (inactive) and -15.7% (inactive) | Potency [7]: 10 µM (active) and 39.8 µM (active) and 12.6 µM (active) | max response [8]: -63.4% | outcome [9]: inactive | outcome [11]: inactive | Potency [10]: inactive | outcome [5]: inactive

C[C@H]1CCC[C@H](O)CCCCCc2cc(O)cc(O)c2C(=O)O1
Potency [1]: inactive | Potency [3]: 0.141 µM (active) | activation [6]: 9.28% (inactive) | outcome [11]: inactive | Potency [14]: inactive

COc1ccc2c(c1OC)C(=O)OC2C1c2cc3c(cc2CCN1C)OCO3 (stereo unspecified)
outcome [15]: inactive | activation [16]: -2.23% (inactive) | outcome [12]: inactive | outcome [4]: inactive | outcome [11]: inactive | Potency [14]: inactive

O=C1C=C2C=C[C@@H]3C[C@@]2(O1)[C@H]1CCCCN31
outcome [15]: inactive

CCCSP(=O)(OCC)SCCC
activation [16]: -4.11% (inactive) | Potency [13]: inactive | Potency [7]: inactive | outcome [11]: inactive | Potency [14]: inactive | Potency [10]: inactive | outcome [5]: inactive
